The test system of one assay is ES2. Kind of assay: cell viability relative to DMSO control (MTS) (fraction of DMSO control); higher = more viable cells / less growth inhibition. To be noted: 10 µM; 48 h. Summed up: (§1)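 Viability values are fractions of the vehicle-treated control. They come from an MTS assay run per the manufacturer's instructions on TOV-21G and ES2 clear cell carcinoma cells, seeded at 5000 cells per well in 96-well plates. Each compound of a 367-member […] library was added at 10 µM final after 24 h of growth, and the readout was taken after a further 48 h.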

The subject of another assay is TOV-21G. The description is as above. To be noted: 10 µM; 48 h. In outline:
as §1

Here are results for 23 molecules from the supplement of paper PMC12669797.

Molecules are shown by their SMILES. Several values for one entry are separate records, joined by “and”; a condition that tells them apart may be missing. Equal entries are not always repeated. Structures can show the parent of a compound that is named as a salt. ± gives the standard deviation of the averaged measurements.

Regarding `O=C1NC(=O)c2c1c1c3ccccc3n3c1c1c2c2ccccc2n1[C@H]1CC[C@@H]3O1`, the cell viability in the assay with ES2 is 0.973 and 1.25; in the assay with TOV-21G, 1.01 and 1.24.

Consider `CC[C@@]1(O)C(=O)OCc2c1cc1n(c2=O)Cc2cc3ccccc3nc2-1` [Camptothecin], for which the cell viability was 0.527 with ES2 and 0.267 in the assay on TOV-21G.

As to `N.N.[Cl][Pt][Cl]` [Cisplatin], the figures for the cell viability with ES2 and in the assay with TOV-21G were 0.794 and 1.09, respectively.

In the case of `N=C(N)NN` [Aminoguanidine, HCl], the cell viability turned out to be 0.55 with ES2 and 0.337 in the assay on TOV-21G.

With `C/C=C(/C)C(=O)O[C@H]1C(C)=C2[C@H]([C@@H]1OC(=O)CCCCCCC)[C@@](C)(OC(C)=O)C[C@H](OC(=O)CCC)[C@@]1(O)[C@H]2OC(=O)[C@@]1(C)O` [Thapsigargin], the cell viability is 0.505 in the assay with ES2 and 0.348 in the assay with TOV-21G.

For `C[C@@H]1O[C@@H](O[C@H]2C[C@@H](O)[C@]3(CO)[C@H]4[C@H](O)C[C@]5(C)[C@@H](C6=CC(=O)OC6)CC[C@]5(O)[C@@H]4CC[C@]3(O)C2)[C@H](O)[C@H](O)[C@H]1O` [Ouabain], the figures for the cell viability with ES2 and in the assay on TOV-21G were 0.439 and 0.279, respectively.

Consider `COc1ccc2c3c([nH]c2c1)[C@H](C=C(C)C)N1C(=O)[C@@H]2CCCN2C(=O)[C@@H]1C3` [Fumitremorgin C], for which the cell viability with ES2 is 0.945; in the assay with TOV-21G, 0.838.

For the molecule `C[C@H](CCC(=O)O)C[C@H](C)C[C@H](C)C(=O)/C=C(\O)[C@H](C)C[C@H](C)C/C=C/[C@@H](C)[C@@H](O)[C@@H](C)[C@@H](O)C[C@@H]1CC[C@@](C)([C@H]2CC[C@@](C)([C@@H](C)O)O2)O1` [Ionomycin], the cell viability in the assay on ES2 is 0.54; with TOV-21G it was 0.501.

Regarding `CN1C(=O)[C@]2(Cc3cn([C@]45C[C@@]67SS[C@@](CO)(C(=O)N6[C@H]4Nc4ccccc45)N(C)C7=O)c4ccccc34)SS[C@@]1(CO)C(=O)N2C` [Chetomin], the cell viability with ES2 is 0.32; with TOV-21G it was 0.254.

Take `COc1ccc(C[C@H]2NC[C@H](O)[C@H]2OC(C)=O)cc1` [anisomycin]: the cell viability was 0.394 in the assay on ES2 and 0.372 in the assay on TOV-21G.

`NC(=S)N/N=C\c1coc2ccccc2c1=O.[Cl][Cu][Cl]` [Akt Inhibitor XI]: the cell viability in the assay with ES2 is 1.23; in the assay with TOV-21G it was 0.935.

Turning to `CN(N=O)c1cc(O)ccc1O` [Dephostatin], the cell viability in the assay on ES2 was determined as 1.14; in the assay with TOV-21G, 1.02.

On to `C#CCN(C)C(C)Cc1ccccc1` (stereo unspecified) [Deprenyl], for which the figures for the cell viability with ES2 and in the assay with TOV-21G were 1.12 and 1.01, respectively.

Consider `CC1=C2C[C@H]3[C@@H](CC=C4C[C@@H](O)CC[C@@]43C)[C@@H]2CC[C@]12O[C@@H]1C[C@H](C)CN[C@H]1[C@H]2C` [cyclopamine], for which the cell viability in the assay on ES2 is 0.92; in the assay on TOV-21G it was 0.927.

In the case of `CC(C)(c1ccc(OCC2CO2)cc1)c1ccc(OCC2CO2)cc1` (stereo unspecified), the cell viability with ES2 was found to be 0.975; with TOV-21G, 1.27.

As for `CN1C(=O)CN=C(c2ccc(Cl)cc2)c2cc(Cl)ccc21`, the cell viability is 1.1 in the assay on ES2 and 0.825 with TOV-21G.

Turning to `O=C1Nc2ccccc2C2(CCN(CCc3ccc(C(F)(F)F)cc3)CC2)O1`, the cell viability stood at 0.915 in the assay with ES2 and 1.12 in the assay on TOV-21G.

Regarding `C[C@H]1O[C@@H](n2cnc3c(N)ncnc32)C[C@@H]1O` [2',5'-dideoxyadenosine], the cell viability stood at 0.972 with ES2 and 1.05 in the assay with TOV-21G.

As for `O[C@H]1[C@H]2[C@H](O)CCCN2C[C@H]1O` [Swainsonine], the cell viability in the assay with ES2 was 0.98; with TOV-21G, 0.689.

Regarding `CO/C1=C\C(C)=C\[C@@H](C)[C@@H](O)[C@@H](C)C/C(C)=C/C=C/[C@H](OC)[C@@H]([C@@H](C)[C@@H](O)[C@H](C)[C@@]2(O)C[C@@H](O)[C@H](C)[C@@H](C(C)C)O2)OC1=O` [Bafilomycin A1], the cell viability turned out to be 0.467 in the assay on ES2 and 0.395 in the assay on TOV-21G.

Regarding `N[C@@H]1C[C@H]1c1cc(F)cc(F)c1OCc1ccccc1` [S2101 (LSD1 inhibitor II)], the results for the cell viability in the assay on ES2 and in the assay on TOV-21G were 0.792 and 1.04, respectively.

As for `CCC1(c2ccc(N)cc2)CCC(=O)NC1=O` (stereo unspecified) [Aminoglutethimide], the cell viability with ES2 came out at 1.08; in the assay with TOV-21G, 0.918.

As for `CC(C)(C)c1cc(C=C(C#N)C#N)cc(Br)c1O`, the cell viability with ES2 is 0.94 ± 0.18; in the assay on TOV-21G, 1.09 ± 0.034.
